# In PubChem BioAssay (NCI):
# This is part of a sample that, as a whole, favours compounds with a hit. Of some 83,000 tested, about 20% had one in any assay.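 Each cell line was grown in a 96-well plate and treated with one concentration of compound for 48 hours. Values below 10 were considered active.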 Unmarked numbers belong to inactive results. Activity calls are given as the source filed them.
# Experiments:
# Assay in all cases: NCI-60 one-dose screen, 48 h (100 = growth as untreated, 0 = no growth, -100 = all killed)
# Details in all cases: 10 µM unless noted
# [1] = system: SN12C renal
# [2] = system: UO-31 renal
# [3] = system: TK-10 renal
# [4] = system: ACHN renal
# [5] = system: CAKI-1 renal
# [6] = system: A498 renal
# [7] = system: CCRF-CEM leukemia
# [8] = system: MOLT-4 leukemia
# [9] = system: RPMI-8226 leukemia
# [10] = system: OVCAR-8 ovarian
# [11] = system: OVCAR-5 ovarian
# [12] = system: OVCAR-4 ovarian
# [13] = system: SK-OV-3 ovarian
# [14] = system: IGROV1 ovarian
# [15] = system: OVCAR-3 ovarian
# [16] = system: HS 578T breast
# [17] = system: NCI/ADR-RES ovarian
# [18] = system: T-47D breast
# [19] = system: SR leukemia
SMILES,growth [1],growth [2],growth [3],growth [4],growth [5],growth [6],growth [7],growth [8],growth [9],growth [10],growth [11],growth [12],growth [13],growth [14],growth [15],growth [16],growth [17],growth [18],growth [19]
CC(=O)Oc1ccc(C2OC(c3ccc4ccccc4c3OC(C)=O)=NN2C(C)=O)c(OC(C)=O)c1 (stereo unspecified),21.8%,7.69% (active),34.4%,21.2%,18.7%,35%,7.23% (active),2.64% (active),21.2%,8.13% (active),63.2%,32.2%,27.6%,20.3%,18.7%,59.7%,11.1%,25%,–
CSc1nc2c(c(=O)[nH]1)C(c1ccc(Cl)cc1)C1=C(N2)/C(=C/c2ccc(Cl)cc2)CNC1 (stereo unspecified),39.7%,16.8%,78.9%,72.5%,76.8%,18.3%,–,18.7%,-13.4% (active),31.6%,105%,33.1%,87.4%,26.1%,4.17% (active),68.7%,74.5%,54.3%,–
COc1ccc(-n2nnc(C(=O)O)c2-c2cc(OC)c(OC)c(OC)c2)cc1,105%,110%,93.2%,105%,102%,–,105%,94%,99.5%,100%,103%,109%,99.1%,116%,119%,102%,109%,104%,85.4%
CCOc1nc(-c2ccccc2)cc2c(O)c(-c3nnco3)[nH]c(=O)c12,47.2%,29.1%,31.8%,52.3%,34.6%,45.3%,15.7%,–,48.3%,30.6%,101%,51.5%,59.3%,36.7%,27.8%,68%,25.5%,2.73% (active),21.3%
O=C1/C(=C/c2ccc([N+](=O)[O-])o2)Oc2ccc(Br)cc21,40.3%,-18.6% (active),-28.5% (active),1.25% (active),74%,113%,66.2%,–,84.2%,6.99% (active),105%,5.15% (active),92.1%,-17.9% (active),–,106%,98.3%,58%,8.8% (active)
O=C1/C(=C/c2ccc([N+](=O)[O-])s2)Oc2ccc(Br)cc21,-32.5% (active),-87.4% (active),-25.3% (active),-64% (active),-16.3% (active),-32.8% (active),-3.33% (active),–,-6.04% (active),-6.92% (active),-66.8% (active),-75.8% (active),-34.3% (active),-45.9% (active),-65.3% (active),16.2%,-31.2% (active),-55.7% (active),7.74% (active)
COc1ccc(-c2csc(NC(=O)c3cc(OC)c(OC)c(OC)c3)n2)cc1,98.7%,89.3%,117%,107%,94.1%,92.2%,105%,103%,92.7%,97.2%,103%,96.8%,101%,100%,105%,96.4%,115%,94.8%,95.8%
C[C@]12CC[C@@H]3c4ccc(O)cc4CC[C@H]3[C@@H]1CC[C@@H]2NS(=O)(=O)c1cccc(Br)c1,69.8%,36.3%,75.4%,58.9%,62.9%,65%,–,36.3%,44.4%,67%,97.7%,53.9%,90.7%,53.1%,58.8%,73.8%,56.2%,37.4%,27.1%
O=C(O)c1ccc(NC(=O)c2cccc(Nc3ccnc(C(F)(F)F)c3)c2)cc1,106%,82%,97.8%,103%,95.1%,106%,94.8%,93.4%,98.3%,98.9%,103%,98.1%,105%,106%,104%,98.3%,107%,94.3%,–
